Assay results from PubChem BioAssay (NCATS).
Results filed as inconclusive are left out. Calls of active or inactive are those of the source. Unless noted, no rule for the calls is given here.

How the values were obtained:
[1] = qHTS profiling of the MIPE4 collection as inhibitors of Plasmodium falciparum (DD2) proliferation (Rep 2) (AID 743346); details: P. falciparum Dd2 in erythrocytes, SYBR Green DNA, 72 h; at 28.5 µM unless noted
In short: (§1)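 Parasite DNA was quantified by SYBR Green I fluorescence (ex 485, em 535 nm) after overnight lysis in saponin/Triton buffer at room temperature. Cultures at 0.3% parasitemia and 2.5% hematocrit were first exposed to compound for 72 h at 37 C; signals were normalised to artemisinin (0.29 uM) and vehicle wells.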

[2] = qHTS profiling of the MIPE4 collection as inhibitors of Plasmodium falciparum (HB3) proliferation (AID 743347);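 also: plate controls were DMSO vehicle wells for no effect and artemisinin wells for full effect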; details: P. falciparum HB3 in erythrocytes, SYBR Green DNA, 72 h; at 28.5 µM unless noted
In short: as §1

[3] = High-throughput drug toxicity screening in the BPDCN cell line Gen2.2 (AID 1224824); details: Gen2.2 BPDCN cells; at 45.8 µM (top of the series) unless noted;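 also: cells exposed to compounds for 48 h before reading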
In short: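 CellTiter-Glo luminescence after 48 h compound exposure of Gen2.2 cells; percent activity set with DMSO as 100% and bortezomib (9.2 uM final) as 0%. Cells seeded at 500 per well, RPMI + 10% FBS, 37 °C.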

[4] = High-throughput drug toxicity screening in the BPDCN cell line Cal-1 (AID 1224825); details: Cal-1 BPDCN cell viability, qHTS; at 45.8 µM (top of the series) unless noted
In short: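 Viability of the BPDCN line Cal-1 is measured as ATP-based luminescence (CellTiter-Glo) following 48 h incubation with compounds. Percent activity uses DMSO-treated wells as 100% and 9.2 uM bortezomib as 0%.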

[5] = qHTS assay for measurement of the activity of small molecule inhibitors on Zika virus induced Caspase-3 activity in human iPSC derived neural progenitor cells (hNPCs) (AID 1224857; active = well fitted inhibition curve with a large enough effect; also: % of control where 0% means no effect; nearly all actives have a fitted effect of over 65% in size)
In short: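 Human iPSC-derived neural progenitor cells pretreated 1 hr with compounds, then infected with Zika virus (2 FFU/cell) for 6 hours at 37 C. Caspase-3/7 measured by Caspase-Glo luminescence; % inhibition calculated from induction scaled to uninfected (0%) and infected (100%) wells.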

[6] = qHTS assay for measurement of the activity of small molecule inhibitors on Zika virus induced Caspase-3 activity in human astrocytoma cells (AID 1224859; active = well fitted inhibition curve with a large enough effect;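 also: plate controls were ZIKV-infected untreated cells for no effect and uninfected cells for full effect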)
In short: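 SNB-19 astrocytoma cells, 250/well, pretreated 1 h with compounds, then Zika virus at 2 FFU/cell for 6 h at 37 C; Caspase-Glo 3/7 luminescence after 30 min; percent inhibition normalised to uninfected and infected controls.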

[7] = qHTS Screen of the MIPE 4.0 Collection Against Ewings Sarcoma (TC71) (AID 1259253; active = well fitted inhibition curve with a large enough effect; also: nearly all actives have a fitted effect of over 40% in size; also: potency is read from the fitted curve at half-maximal effect)
In short: (§2)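 Measured: ATP luminescence (CellTiter-Glo) 10 min after reagent addition, following 48 h drug treatment. Relative luciferase units converted to percent activity, with no-cell wells as full and DMSO wells as zero inhibition.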

[8] = qHTS Screen of the MIPE 4.0 Collection Against Ewings Sarcoma (TC32) (AID 1259256; active = well fitted inhibition curve with a large enough effect; also: nearly all actives have a fitted effect of over 45% in size; also: potency is read from the fitted curve at half-maximal effect)
In short: as §2

[9] = qHTS Screen of the MIPE 4.0 Collection Against Ewings Sarcoma (EW8) (AID 1259255; active = well fitted inhibition curve with a large enough effect; also: nearly all actives have a fitted effect of over 35% in size; also: potency is read from the fitted curve at half-maximal effect;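 as to viability: 100% = DMSO-treated cells and 0% = medium-only wells without cells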)
In short: as §2

| Compound | parasite growth, % of control (lower = inhibition) [1] [%] | growth, % of control [2] [%] | cell viability, % of control (lower = more cytotoxic) [3] [%] | viability (% of control) [4] [%] | Potency [5] | Potency [6] | Potency [7] | Potency [8] | Potency [9] |
| --- | --- | --- | --- | --- | --- | --- | --- | --- | --- |
| NC(=O)c1cnc(-c2ccc(C3(N)CCC3)cc2)c(-c2ccccc2)c1 | 30 | 75.7 | 80.1 | 67 | inactive | inactive | inactive |  |  |
| CC(C)(C)NC(=O)Nc1cccc(Nc2ncc(F)c(NC(C)(C)CO)n2)c1 | 7.73 | 3.88 | 235 | 45.1 | inactive | inactive |  | 2.35 µM (active) |  |
| NC(=O)[C@@H](CCC(F)(F)F)N(Cc1ccc(-c2ncon2)cc1F)S(=O)(=O)c1ccc(Cl)cc1 |  | 73.5 | 127 | 93.2 | inactive | inactive | 18.7 µM (active) | 14.8 µM (active) |  |
| NC1=N[C@@]2(c3cc(NC(=O)c4ccc(F)cn4)ccc3F)COC[C@@H]2CS1 | 26.1 | 20.1 | 21.6 | 12.9 | inactive | inactive |  | inactive | inactive |
| N[C@@]1(C(=O)O)CS(=O)(=O)[C@H]2[C@H](C(=O)O)[C@H]21 | 112 | 59.7 | 78.4 | 76 | inactive | inactive |  | 18.7 µM (active) |  |
| CN1CCN(CCOc2cc(OC3CCOCC3)c3c(Nc4c(Cl)ccc5c4OCO5)ncnc3c2)CC1 | 7.87 | 6.19 | 54.1 | 2.69 | inactive | inactive |  | 29.6 µM (active) |  |
| NC[C@@H]1O[C@@H](O[C@H]2[C@@H](O)[C@H](O[C@@H]3[C@@H](O)[C@@H](N)C[C@H](N)[C@H]3O[C@H]3O[C@H](CN)[C@@H](O)[C@@H](O)[C@H]3N)O[C@H]2CO)[C@H](N)[C@@H](O)[C@@H]1O |  | 99.6 | 134 | 147 | inactive | inactive |  |  | inactive |
| CC(C)C(C)C=CC(C)C1CCC2C3=CC=C4CC(O)CCC4(C)C3CCC21C (stereo not given) | 92.8 | 98 | 136 | 127 | inactive | inactive |  | inactive | inactive |
| Cc1cnc(C(=O)O)c[n+]1[O-] | 108 | 66.8 | 174 | 105 | inactive | inactive |  |  | inactive |
| COc1ccc2cccc(CCNC(C)=O)c2c1 | 72.6 | 41 | 206 | 132 | inactive | inactive |  | inactive | inactive |
| COC1CCC(N(C(=O)C2CCC(C)CC2)c2cc(C3=CCCCC3)sc2C(=O)O)CC1 (stereo not given) |  | 22.9 | 66.7 | 89.2 | inactive | inactive | 20.9 µM (active) | inactive |  |
| CC1(C)O[C@H]2C[C@@H]3[C@H]4CCC5=CC(=O)C=C[C@]5(C)[C@@]4(F)[C@@H](O)C[C@]3(C)[C@]2(C(=O)CO)O1 | 65.2 | 69 | 37.9 | 8.18 | inactive | inactive | inactive |  |  |
| COc1cccc([C@@H](C)NCCCc2ccccc2Cl)c1 | 13.3 | 7.8 | 172 | 66.2 | inactive | inactive |  | inactive | inactive |
| COc1cc(N2CCC(N3CCN(C)CC3)CC2)ccc1Nc1ncc(Cl)c(Nc2ccccc2S(=O)(=O)C(C)C)n1 | 5.51 | 7.64 | 5.5 | 2.84 | inactive | inactive | inactive |  |  |
| O=C(CCCCCCC(=O)Nc1ccccc1)NO |  |  | 171 | 7.8 |  |  |  |  |  |
| CC1(C)CCC(CN2CCN(c3ccc(C(=O)NS(=O)(=O)c4ccc(NCC5CCOCC5)c([N+](=O)[O-])c4)c(Oc4cnc5[nH]ccc5c4)c3)CC2)=C(c2ccc(Cl)cc2)C1 | 24.1 | 6.5 | 37.9 | 24.1 | inactive | inactive | 23.5 µM (active) |  |  |
| Cc1cc(OCCCc2c(C(=O)O)n(Cc3cccnc3)c3c(-c4c(COc5ccc(N6CCN([S+](C)(=O)[O-])CC6)cc5)nn(C)c4C)cccc23)cc(C)c1Cl |  | 5.16 | 62.9 | 96.7 | inactive | inactive | 20.9 µM (active) | 23.5 µM (active) |  |
| C[C@H]1[C@H](NC(=O)C(=NOC(C)(C)C(=O)O)c2csc(N)n2)C(=O)N1S(=O)(=O)O |  | 102 | 120 | 121 | inactive | inactive |  |  | inactive |
| CC[C@H]1OC(=O)[C@H](C)[C@@H](O[C@H]2C[C@@](C)(OC)[C@@H](O)[C@H](C)O2)[C@H](C)[C@@H](O[C@@H]2O[C@H](C)C[C@H](N(C)C)[C@@H]2O)[C@](C)(O)C[C@@H](C)CN(C)[C@H](C)[C@@H](O)[C@]1(C)O | 14 | 59 | 184 | 120 | inactive | inactive |  | 13.2 µM (active) | 16.6 µM (active) |
| CC=CCC=CCCC(=O)[C@H]1O[C@@H]1C(N)=O |  |  | 7.55 | 15.5 | inactive | inactive |  |  |  |
| Clc1ccc(-c2nc3sccn3c2C=NOCc2ccc(Cl)c(Cl)c2)cc1 |  | 43.2 | 111 | 116 | inactive | inactive |  |  | inactive |
| CC=C(C)C(=O)O[C@H]1C(C)=C[C@]23C(=O)[C@@H](C=C(CO)[C@@H](O)[C@]12O)[C@H]1[C@@H](C[C@H]3C)C1(C)C | 28.1 | 21 | 38.4 | 12.7 | inactive | inactive | 8.33 µM (active) |  |  |
| CC(C)(C)c1cc(C(=O)O)c(NC(=O)Nc2ccc3[nH]ncc3c2)s1 | 81.5 | 69.6 | 134 | 110 | inactive | inactive |  |  | inactive |

| Compound | parasite growth, % of control (lower = inhibition) [1] [%] | growth, % of control [2] [%] | cell viability, % of control (lower = more cytotoxic) [3] [%] | viability (% of control) [4] [%] | Potency [5] | Potency [6] | Potency [7] | Potency [8] | Potency [9] |
| --- | --- | --- | --- | --- | --- | --- | --- | --- | --- |
| COC(=O)N[C@H](C(=O)N1CCC[C@@H]1c1ncc(-c2ccc(-c3ccc(-c4cnc([C@@H]5CCCN5C(=O)[C@@H](NC(=O)OC)C(C)C)[nH]4)cc3)cc2)[nH]1)C(C)C | 24.9 | 14.2 | 6.1 | 28.7 | inactive | inactive |  | 26.4 µM (active) | 26.4 µM (active) |
| Nc1ncnc2ccccc12 | 82.3 | 77 | 145 | 100 | inactive | inactive |  | inactive | inactive |
| O=c1ccn([C@@H]2O[C@H](CO)[C@H](O)[C@H]2O)c(=O)[nH]1 |  | 107 | 90 | 112 | inactive | inactive |  | inactive | inactive |
| COc1ccc2cc(-c3nc(-c4ccc(S(C)=O)cc4)[nH]c3-c3ccncc3)ccc2c1 (stereo not given) | 10.6 | 3.67 | 470 | 65.1 | inactive | inactive |  | 20.9 µM (active) |  |
| CCC(=O)O[C@]1(C(=O)CO)CC[C@H]2[C@@H]3CCC4=CC(=O)CC[C@]4(C)[C@@H]3CC[C@@]21C | 38.1 | 31 | 84.6 | 81.8 | inactive | inactive |  | inactive | inactive |
| C=C1C(=O)OC(CCCCCCCC)C1C(=O)O (stereo not given) | 62.9 | 61.5 | 15.6 | 98 | inactive | inactive |  | 26.4 µM (active) |  |
| CNC(=O)c1ccccc1Sc1ccc2c(C=Cc3ccccn3)n[nH]c2c1 |  |  | 311 | 28.2 |  |  |  |  |  |
| CN1C[C@H]2c3ccccc3Oc3ccc(Cl)cc3[C@@H]2C1 |  |  | 54.1 | 73.9 |  |  |  |  |  |
| O=C(Nc1c(Cl)cncc1Cl)c1ccc(OC(F)F)c(OCC2CC2)c1 | 67.9 | 100 | 134 | 105 | inactive | inactive |  |  | inactive |
| CC=CC(=O)N(CC)c1ccccc1C | 142 | 99.4 | 116 | 35 | inactive | inactive |  |  | inactive |
| CCNc1cc(NC2CCC(O)CC2)nc(Nc2ccc3c(ccn3Cc3ccccc3)c2)n1 (stereo not given) | 15.2 | 9.27 | 21.8 | 2.13 | inactive | inactive |  | 23.5 µM (active) |  |
| CCS(=O)(=O)N1CC(CC#N)(n2cc(-c3ncnc4[nH]ccc34)cn2)C1 |  |  | 134 | 17.5 |  |  |  |  |  |
| CN1[C@@H]2CCC[C@@H]1CC(NC(=O)c1nn(C)c3ccccc13)C2 (stereo not given in full) |  |  | 97.5 | 105 |  |  |  |  |  |
| O=C(Nc1cc(Cl)cc2c1[nH]c1cnccc12)c1cccnc1 | 10.7 | 3.51 | 67.6 | 97.7 | inactive | inactive | 23.5 µM (active) | 26.4 µM (active) |  |
| COc1ccc(-c2nc(N3CCOCC3)c3sc(CN(C)c4ncc(C(=O)NO)cn4)cc3n2)cn1 | 8.46 | 2.4 | 8.39 | 2.7 | inactive | inactive |  |  |  |
| N#C[C@H]1C[C@H]2C[C@@H]2N1C(=O)[C@@H](N)C12CC3CC(CC(O)(C3)C1)C2 | 97 | 69.2 | 112 | 100 | inactive | inactive |  | 16.6 µM (active) |  |
| COc1ccc2c3c1OC1C[C@@H](O)C=C[C@@]31CCN(C)C2 (stereo not given in full) |  | 69.6 | 113 | 96.5 | inactive | inactive |  |  |  |
| Oc1ccc(C2CCN(c3ccnc4ccccc34)CC2)cc1O | 11.6 | 3.95 | 31 | 5.01 | inactive | inactive |  |  |  |
| COc1ncc(-c2ccc3nccc(-c4ccnnc4)c3c2)cc1NS(=O)(=O)c1ccc(F)cc1F | 6.02 | 4.97 | 3.44 | 3.33 | inactive | inactive |  |  |  |
| O=c1cc(-c2cccc3c2Sc2ccccc2S3)oc(N2CCOCC2)c1 | 61.1 | 39.5 | 22.3 | 35.7 | inactive | inactive |  |  |  |
| Cc1c[nH]c(C=C2C(=O)Nc3ccccc32)c1CCC(=O)O | 29.1 | 37.7 | 45 | 55.9 | inactive | inactive |  |  |  |
| CC(C)[C@H](CO)Nc1nc(Nc2ccc(C(=O)O)c(Cl)c2)c2ncn(C(C)C)c2n1 |  | 18.3 | 9.58 | 5.62 | inactive | inactive |  |  |  |
| O=c1cc(N2CCOCC2)oc2c(-c3cccc4c3sc3ccccc34)cccc12 | 25.8 | 7.93 | 2.51 | 3.76 | inactive | inactive |  |  |  |
